# From ChEMBL document CHEMBL3988442, “University of Dundee, Small-Polar-MMV Screening Library” (2021)
# For some assays here: Measured potencies and affinities stand elsewhere.
# Tests used:
# [1] = molecular target: Protein translocase subunit SecA (Escherichia coli (strain K12)) (UniProt P10408); assay: Assay to Identify E. coli SecA ATPase Inhibitors; type: functional; set-up: scale not given: direction of the effect not stated beside the values; conditions: 30 µM
# [2] = molecular target: T1, Ubiquitin-activating enzyme e1, putative (Leishmania donovani (strain BPK282A1)) (UniProt E9BSI1); assay: Leishmania donovani Ubiquitin Activating Enzyme (LdE1); type: functional; set-up: scale not given: direction of the effect not stated beside the values; conditions: 30 µM
# T1 sequence (whole entry): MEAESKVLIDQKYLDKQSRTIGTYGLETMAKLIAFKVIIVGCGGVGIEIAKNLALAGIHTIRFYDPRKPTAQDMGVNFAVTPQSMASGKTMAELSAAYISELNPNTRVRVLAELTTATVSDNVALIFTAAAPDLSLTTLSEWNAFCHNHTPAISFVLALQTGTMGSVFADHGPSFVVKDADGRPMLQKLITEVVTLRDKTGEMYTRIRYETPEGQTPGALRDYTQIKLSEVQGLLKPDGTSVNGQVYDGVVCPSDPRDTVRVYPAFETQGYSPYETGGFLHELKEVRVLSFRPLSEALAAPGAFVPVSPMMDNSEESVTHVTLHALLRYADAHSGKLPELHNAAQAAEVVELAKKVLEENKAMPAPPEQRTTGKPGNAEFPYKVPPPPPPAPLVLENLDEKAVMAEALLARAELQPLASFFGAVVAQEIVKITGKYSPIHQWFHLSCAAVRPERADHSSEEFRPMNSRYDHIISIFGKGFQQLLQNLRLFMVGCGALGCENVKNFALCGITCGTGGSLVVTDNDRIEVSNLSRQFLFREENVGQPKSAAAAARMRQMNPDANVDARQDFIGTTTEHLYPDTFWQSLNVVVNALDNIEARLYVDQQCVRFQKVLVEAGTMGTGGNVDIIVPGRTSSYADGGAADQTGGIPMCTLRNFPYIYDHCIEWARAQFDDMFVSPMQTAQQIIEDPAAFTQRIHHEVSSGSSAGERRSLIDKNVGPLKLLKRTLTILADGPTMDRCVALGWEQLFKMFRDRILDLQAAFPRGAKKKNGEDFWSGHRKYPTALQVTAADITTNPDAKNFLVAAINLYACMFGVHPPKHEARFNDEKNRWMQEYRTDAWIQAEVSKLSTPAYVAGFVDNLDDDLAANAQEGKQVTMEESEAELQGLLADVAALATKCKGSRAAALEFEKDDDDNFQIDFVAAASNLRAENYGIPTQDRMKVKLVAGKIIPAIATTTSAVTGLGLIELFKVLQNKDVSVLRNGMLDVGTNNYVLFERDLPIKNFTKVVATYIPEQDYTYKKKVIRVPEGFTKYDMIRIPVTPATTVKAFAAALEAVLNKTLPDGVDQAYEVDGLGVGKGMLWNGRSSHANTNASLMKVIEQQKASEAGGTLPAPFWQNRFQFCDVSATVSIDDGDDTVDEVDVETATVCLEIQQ
# [3] = molecular target: T2, Aspartate--tRNA(Asp/Asn) ligase (Mycobacterium tuberculosis (strain ATCC 25618 / H37Rv)) (UniProt P9WFW3); assay: Assay for Asp RNA synthetase-1 from Mycobacterium tuberculosis; type: functional; set-up: scale not given: direction of the effect not stated beside the values; conditions: 30 µM; further: in the data most compounds retested in dose-response had high values
# T2 sequence (whole entry): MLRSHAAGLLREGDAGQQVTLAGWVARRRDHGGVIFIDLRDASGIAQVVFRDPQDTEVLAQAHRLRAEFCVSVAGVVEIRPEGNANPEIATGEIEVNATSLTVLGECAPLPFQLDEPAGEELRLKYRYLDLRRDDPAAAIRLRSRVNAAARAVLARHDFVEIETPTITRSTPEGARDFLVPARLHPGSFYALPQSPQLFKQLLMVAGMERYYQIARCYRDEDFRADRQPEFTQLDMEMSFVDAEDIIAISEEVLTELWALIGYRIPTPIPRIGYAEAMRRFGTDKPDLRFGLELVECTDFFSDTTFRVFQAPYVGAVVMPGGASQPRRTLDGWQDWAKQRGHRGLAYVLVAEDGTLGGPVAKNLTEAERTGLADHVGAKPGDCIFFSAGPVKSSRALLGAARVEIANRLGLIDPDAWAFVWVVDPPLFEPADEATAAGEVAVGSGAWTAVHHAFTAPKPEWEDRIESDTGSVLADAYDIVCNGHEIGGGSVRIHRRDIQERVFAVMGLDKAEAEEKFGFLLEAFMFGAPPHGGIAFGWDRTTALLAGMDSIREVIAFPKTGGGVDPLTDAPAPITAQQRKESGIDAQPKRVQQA
# [4] = molecular target: AMP-activated protein kinase, AMPK (Homo sapiens) (UniProt P54646+O43741+P54619+Q9UGJ0+Q9Y478+Q13131+Q9UGI9); assay: AMP-dependent Kinase enzyme assay. An in vitro enzyme assay that detects ADP turnover that is directly proportional to AMPK activity. This uses naive AMPK that is activated during the assay with MK-8722; type: functional; set-up: scale not given: direction of the effect not stated beside the values; conditions: 30 µM
# [5] = molecular target: Sialic acid-binding Ig-like lectin 9 (Homo sapiens) (UniProt Q9Y336); assay: Hs-Siglec9 ALPHAscreen SOP 20170721; set-up: scale not given: direction of the effect not stated beside the values; conditions: 10 µM
# Chain of Sialic acid-binding Ig-like lectin 9 (Homo sapiens) (Q9Y336 whole entry): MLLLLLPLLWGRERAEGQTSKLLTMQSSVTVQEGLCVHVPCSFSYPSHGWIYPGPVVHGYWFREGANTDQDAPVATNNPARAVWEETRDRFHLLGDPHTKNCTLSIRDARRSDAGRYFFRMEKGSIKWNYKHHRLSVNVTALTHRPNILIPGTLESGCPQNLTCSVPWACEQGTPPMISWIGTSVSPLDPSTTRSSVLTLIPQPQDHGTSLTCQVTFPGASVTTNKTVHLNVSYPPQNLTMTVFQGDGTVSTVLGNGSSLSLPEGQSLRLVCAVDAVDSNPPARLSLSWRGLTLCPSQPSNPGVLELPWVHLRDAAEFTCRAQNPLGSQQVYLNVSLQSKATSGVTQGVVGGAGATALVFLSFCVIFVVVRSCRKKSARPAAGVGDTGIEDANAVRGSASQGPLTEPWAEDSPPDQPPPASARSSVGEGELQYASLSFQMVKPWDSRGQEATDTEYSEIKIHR
# Trypanosoma cruzi = assay: Trypanosoma cruzi phosphomannomutase and mannose-1-phosphate guanylyltransferase assay; type: functional; set-up: scale not given: direction of the effect not stated beside the values; conditions: 10 µM
# [6] = molecular target: T3, Arginase-2, mitochondrial (Homo sapiens) (UniProt P78540); assay: in vitro enzyme assay to detect the production of urea directly proportional to the activity of Arginase II; type: functional; set-up: scale not given: in the data most compounds retested in dose-response had high values; conditions: 33.3 µM
# T3 sequence (whole entry): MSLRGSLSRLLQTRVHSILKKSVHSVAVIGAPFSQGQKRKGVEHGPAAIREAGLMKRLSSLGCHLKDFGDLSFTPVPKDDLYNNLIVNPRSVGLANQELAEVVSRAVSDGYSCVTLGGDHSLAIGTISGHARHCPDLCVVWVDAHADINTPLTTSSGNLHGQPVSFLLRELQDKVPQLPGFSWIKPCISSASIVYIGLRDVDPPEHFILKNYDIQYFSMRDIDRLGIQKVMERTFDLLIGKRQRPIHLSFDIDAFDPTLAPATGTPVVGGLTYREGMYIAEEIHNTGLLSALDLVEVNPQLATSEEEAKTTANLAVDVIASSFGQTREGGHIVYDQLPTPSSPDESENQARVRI
# [7] = molecular target: T4, Proteasome subunit beta (Trypanosoma cruzi) (UniProt O96673); assay: Trypanosoma cruzi proteasome chymotrypsin-like activity (TcProtChymo) assay.; type: functional; set-up: scale not given: in the data most compounds retested in dose-response had high values; conditions: 9.37 µM
# T4 sequence (whole entry): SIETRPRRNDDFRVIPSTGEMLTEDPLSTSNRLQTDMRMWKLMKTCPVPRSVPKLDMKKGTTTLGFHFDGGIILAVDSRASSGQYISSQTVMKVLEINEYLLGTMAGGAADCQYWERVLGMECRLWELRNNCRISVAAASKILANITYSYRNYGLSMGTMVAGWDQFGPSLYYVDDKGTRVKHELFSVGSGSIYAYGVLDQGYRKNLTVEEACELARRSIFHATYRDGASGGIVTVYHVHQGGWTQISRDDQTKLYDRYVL
# Homo sapiens = species on record: Homo sapiens; assay: To identify inhibition of the IFN signalling (Jak-Stat) pathway via expression of an eGFP reporter gene under the control of an IFN-stimulated response element (ISRE) containing MxA promoter.; type: functional; set-up: scale not given: direction of the effect not stated beside the values; conditions: 30 µM
# [8] = molecular target: Shiga toxin 2 (Escherichia coli O157:H7) (UniProt P09385+P09386); assay: E. coli 0.157:H7 Shiga Toxin SOP - stx2 screening assay; type: functional; set-up: scale not given: direction of the effect not stated beside the values; conditions: 30 µM
# [9] = molecular target: T5, Tyrosyl-tRNA synthetase, putative (Trypanosoma cruzi (strain CL Brener)) (UniProt Q4DSP6); assay: Trypanosoma cruzi tyrosyl tRNA synthetase (TcYRS) _High Tyrosine SOP; type: functional; set-up: scale not given: in the data most compounds retested in dose-response had high values; conditions: 30 µM
# T5 sequence (whole entry): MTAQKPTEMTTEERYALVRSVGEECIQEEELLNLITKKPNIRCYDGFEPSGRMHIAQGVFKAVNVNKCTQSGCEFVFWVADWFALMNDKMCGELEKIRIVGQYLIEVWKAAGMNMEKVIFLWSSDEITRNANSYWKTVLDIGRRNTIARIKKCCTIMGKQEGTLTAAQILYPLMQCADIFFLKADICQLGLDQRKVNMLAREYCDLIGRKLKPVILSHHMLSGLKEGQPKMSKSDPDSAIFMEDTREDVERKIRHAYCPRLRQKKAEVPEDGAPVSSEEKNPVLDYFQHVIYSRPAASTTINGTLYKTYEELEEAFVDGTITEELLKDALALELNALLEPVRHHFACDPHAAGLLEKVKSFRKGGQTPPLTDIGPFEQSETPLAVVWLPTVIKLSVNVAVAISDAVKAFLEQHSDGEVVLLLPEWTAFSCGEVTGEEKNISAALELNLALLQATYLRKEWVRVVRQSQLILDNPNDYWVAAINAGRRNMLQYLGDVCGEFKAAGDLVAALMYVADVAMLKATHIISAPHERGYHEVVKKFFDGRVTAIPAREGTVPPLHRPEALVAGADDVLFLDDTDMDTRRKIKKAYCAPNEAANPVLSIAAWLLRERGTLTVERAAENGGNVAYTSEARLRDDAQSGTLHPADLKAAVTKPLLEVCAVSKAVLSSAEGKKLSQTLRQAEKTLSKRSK
# [10] = molecular target: T5, Tyrosyl-tRNA synthetase, putative (Trypanosoma cruzi (strain CL Brener)); assay: Trypanosoma cruzi tyrosyl tRNA synthetase (TcYRS) SOP; type: functional; set-up: scale not given: direction of the effect not stated beside the values; conditions: 30 µM
# [11] = molecular target: Chromo domain-containing protein 1 (Saccharomyces cerevisiae (strain ATCC 204508 / S288c) (Baker's yeast)) (UniProt P32657); assay: ScCHD-1 Enzyme Inhibition Assay; type: functional; set-up: scale not given: in the data most compounds retested in dose-response had high values; conditions: 30 µM
# Chain of Chromo domain-containing protein 1 (Saccharomyces cerevisiae (strain ATCC 204508 / S288c) (Baker's yeast)) (P32657 whole entry, the tested form may be a part): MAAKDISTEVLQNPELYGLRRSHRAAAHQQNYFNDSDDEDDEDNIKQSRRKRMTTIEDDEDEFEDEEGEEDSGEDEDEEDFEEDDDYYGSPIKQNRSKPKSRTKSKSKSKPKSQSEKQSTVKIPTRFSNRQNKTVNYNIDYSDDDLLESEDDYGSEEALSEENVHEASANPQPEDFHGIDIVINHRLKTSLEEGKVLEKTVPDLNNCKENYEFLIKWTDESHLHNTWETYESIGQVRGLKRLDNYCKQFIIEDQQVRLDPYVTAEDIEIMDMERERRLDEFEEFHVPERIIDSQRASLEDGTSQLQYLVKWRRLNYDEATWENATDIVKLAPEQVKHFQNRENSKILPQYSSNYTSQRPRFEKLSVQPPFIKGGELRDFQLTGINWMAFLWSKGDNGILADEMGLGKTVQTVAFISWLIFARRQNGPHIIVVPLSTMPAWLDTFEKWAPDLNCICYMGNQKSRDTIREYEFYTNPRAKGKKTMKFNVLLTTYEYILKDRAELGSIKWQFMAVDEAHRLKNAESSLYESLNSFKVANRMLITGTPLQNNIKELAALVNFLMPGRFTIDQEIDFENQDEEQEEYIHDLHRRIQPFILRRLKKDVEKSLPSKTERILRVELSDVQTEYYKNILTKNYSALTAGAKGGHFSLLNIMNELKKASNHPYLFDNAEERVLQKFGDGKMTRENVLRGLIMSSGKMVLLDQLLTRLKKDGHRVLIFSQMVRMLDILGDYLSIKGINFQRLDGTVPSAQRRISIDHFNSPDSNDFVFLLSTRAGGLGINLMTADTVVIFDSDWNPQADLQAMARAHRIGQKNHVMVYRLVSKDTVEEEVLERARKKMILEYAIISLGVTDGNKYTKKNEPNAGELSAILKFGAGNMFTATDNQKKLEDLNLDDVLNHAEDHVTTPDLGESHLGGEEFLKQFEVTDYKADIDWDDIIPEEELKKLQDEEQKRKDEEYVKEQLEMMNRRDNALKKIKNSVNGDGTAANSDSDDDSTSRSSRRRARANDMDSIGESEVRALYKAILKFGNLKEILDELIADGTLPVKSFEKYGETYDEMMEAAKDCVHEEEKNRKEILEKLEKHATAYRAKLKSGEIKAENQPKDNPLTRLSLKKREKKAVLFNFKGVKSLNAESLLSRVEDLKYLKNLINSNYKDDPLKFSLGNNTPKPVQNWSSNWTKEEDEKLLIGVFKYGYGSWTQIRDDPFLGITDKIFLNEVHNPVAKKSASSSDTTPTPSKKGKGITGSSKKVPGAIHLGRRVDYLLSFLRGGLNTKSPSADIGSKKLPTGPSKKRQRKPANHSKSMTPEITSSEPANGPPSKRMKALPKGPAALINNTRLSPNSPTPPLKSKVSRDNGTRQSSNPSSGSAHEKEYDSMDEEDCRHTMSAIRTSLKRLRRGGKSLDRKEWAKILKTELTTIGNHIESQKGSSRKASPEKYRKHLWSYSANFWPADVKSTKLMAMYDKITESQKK
# [12] = molecular target: T6, Methionyl-tRNA synthetase, putative (Leishmania donovani (strain BPK282A1)) (UniProt E9BF75); assay: Leishmania donovani Methionine tRNA synthetase (LdMetRS):v7. Dose response assay; type: functional; set-up: conc 80 nM, time 150 minutes
# T6 sequence (whole entry): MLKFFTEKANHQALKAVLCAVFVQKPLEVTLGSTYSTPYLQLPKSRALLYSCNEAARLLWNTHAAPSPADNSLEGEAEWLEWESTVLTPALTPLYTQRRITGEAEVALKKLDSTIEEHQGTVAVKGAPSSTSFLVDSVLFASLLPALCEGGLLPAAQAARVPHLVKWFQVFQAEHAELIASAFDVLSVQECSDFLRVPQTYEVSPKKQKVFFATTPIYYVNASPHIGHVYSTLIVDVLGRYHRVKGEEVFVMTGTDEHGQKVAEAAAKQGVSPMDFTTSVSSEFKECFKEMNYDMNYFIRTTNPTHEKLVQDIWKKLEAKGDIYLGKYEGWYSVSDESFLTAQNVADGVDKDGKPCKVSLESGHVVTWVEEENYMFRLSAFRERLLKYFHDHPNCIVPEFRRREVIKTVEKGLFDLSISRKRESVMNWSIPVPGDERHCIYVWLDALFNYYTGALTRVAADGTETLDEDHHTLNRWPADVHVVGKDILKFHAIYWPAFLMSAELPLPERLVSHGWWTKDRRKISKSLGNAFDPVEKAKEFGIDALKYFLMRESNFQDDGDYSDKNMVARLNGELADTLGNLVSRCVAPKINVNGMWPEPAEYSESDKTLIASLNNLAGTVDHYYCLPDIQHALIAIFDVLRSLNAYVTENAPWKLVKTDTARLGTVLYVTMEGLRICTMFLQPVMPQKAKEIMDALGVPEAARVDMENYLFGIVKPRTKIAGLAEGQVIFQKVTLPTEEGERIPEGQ
# Chain of Protein translocase subunit SecA (Escherichia coli (strain K12)) (P10408 whole entry): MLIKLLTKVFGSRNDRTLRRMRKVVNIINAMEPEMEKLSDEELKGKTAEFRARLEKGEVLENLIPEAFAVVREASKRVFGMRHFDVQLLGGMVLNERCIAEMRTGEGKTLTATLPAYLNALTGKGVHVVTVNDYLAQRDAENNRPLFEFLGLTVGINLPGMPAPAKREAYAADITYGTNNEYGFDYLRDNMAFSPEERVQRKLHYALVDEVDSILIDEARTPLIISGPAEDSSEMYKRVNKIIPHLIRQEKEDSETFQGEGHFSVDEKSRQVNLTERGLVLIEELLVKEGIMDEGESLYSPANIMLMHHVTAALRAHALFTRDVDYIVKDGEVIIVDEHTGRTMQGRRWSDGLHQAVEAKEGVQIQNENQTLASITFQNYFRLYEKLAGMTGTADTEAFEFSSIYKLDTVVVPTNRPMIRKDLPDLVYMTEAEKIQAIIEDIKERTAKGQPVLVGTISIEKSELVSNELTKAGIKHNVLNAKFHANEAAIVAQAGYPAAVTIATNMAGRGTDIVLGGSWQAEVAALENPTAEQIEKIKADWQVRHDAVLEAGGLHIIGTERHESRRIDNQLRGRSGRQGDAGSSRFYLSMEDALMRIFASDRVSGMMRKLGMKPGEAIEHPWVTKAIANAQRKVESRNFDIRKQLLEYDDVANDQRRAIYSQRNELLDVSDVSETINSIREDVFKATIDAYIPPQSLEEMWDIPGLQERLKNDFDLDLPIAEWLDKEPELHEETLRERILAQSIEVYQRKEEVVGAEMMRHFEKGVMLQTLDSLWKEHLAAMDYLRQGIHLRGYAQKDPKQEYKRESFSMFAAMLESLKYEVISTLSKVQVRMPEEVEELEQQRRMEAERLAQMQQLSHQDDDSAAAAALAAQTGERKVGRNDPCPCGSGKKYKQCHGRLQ
smiles,measurement,setting,value
O=C1CSC(c2ccsc2)c2sccc2N1 (centres undefined),Percent Effect,[1],-4.83%
same,Percent Effect,[2],-57.3%
same,Percent Effect,[3],4.27%
same,Percent Effect,[4],7.24%
same,Percent Effect,[5],10.3%
same,Percent Effect,Trypanosoma cruzi,-3.34%
same,Percent Effect,[6],-4.4%
same,Percent Effect,[7],7.21%
same,Percent Effect,Homo sapiens,6.1%
same,Percent Effect,[8],5.43%
same,Percent Effect,[9],-1.06%
same,Percent Effect,[10],-2.56%
same,Percent Effect,[11],106%
Oc1ccc(Cl)cc1Cl,PXC50,[12]; MAX_EFFECT 9.315589354,< 3
same,PXC50,[12]; MAX_EFFECT 10.1511879,< 3
c1cc(NC2CC3(CCN(Cc4cc[nH]n4)C3)C2)ncn1 (centres undefined),Percent Effect,[1],-3.9%
same,Percent Effect,[2],-4.05%
same,Percent Effect,[3],-4.78%
same,Percent Effect,[4],5.87%
same,Percent Effect,[5],0.0436%
same,Percent Effect,Trypanosoma cruzi,5.73%
same,Percent Effect,[6],-3.02%
same,Percent Effect,[7],2.18%
same,Percent Effect,Homo sapiens,-4.19%
same,Percent Effect,[8],0.0104%
same,Percent Effect,[9],2.15%
same,Percent Effect,[10],3.9%
same,Percent Effect,[11],-8.87%
Cc1nc(N2C[C@@H]3CCN(C)[C@@H]3C2)c2ccsc2n1,PXC50,[12]; MAX_EFFECT 4.081632653,< 4
same,PXC50,[12]; MAX_EFFECT 6.313131313,< 4
Clc1ccccc1Nc1ncnc(-n2cccc2)n1,PXC50,[12]; MAX_EFFECT 8.148148148,< 4
Cc1cc(CN2C[C@@H]3CCCO[C@@H]3[C@H](Nc3ccccn3)C2)no1,Percent Effect,[1],-6.36%
same,Percent Effect,[2],8.11%
same,Percent Effect,[3],1.17%
same,Percent Effect,[4],2.41%
same,Percent Effect,[5],16.5%
same,Percent Effect,Trypanosoma cruzi,1.47%
same,Percent Effect,[6],4.22%
same,Percent Effect,[7],7.3%
same,Percent Effect,Homo sapiens,2.28%
same,Percent Effect,[8],10.7%
same,Percent Effect,[9],5.38%
same,Percent Effect,[10],16.1%
same,Percent Effect,[11],-5.82%
O=C(O)CN1CCC(F)(F)C2(CCN(c3ccccn3)C2)C1 (centres undefined),PXC50,[12]; MAX_EFFECT 7.981220657,< 4
same,PXC50,[12]; MAX_EFFECT 9.814814815,< 4
O=C(NCc1ccccn1)[C@]12COC[C@H]1CN(C1CCC1)C2,Percent Effect,[1],-2.39%
same,Percent Effect,[2],18.7%
same,Percent Effect,[3],-4.34%
same,Percent Effect,[4],0.454%
same,Percent Effect,[5],0.409%
same,Percent Effect,Trypanosoma cruzi,3.86%
same,Percent Effect,[6],85.8%
same,Percent Effect,[7],10.9%
same,Percent Effect,Homo sapiens,-5.18%
same,Percent Effect,[8],-15.4%
same,Percent Effect,[9],3.12%
same,Percent Effect,[10],10%
same,Percent Effect,[11],-7.8%
